RAD54 branch: inhibitors of human RAD54 branch migration, primary screen, biochemical, fluorescence, single point. RAD54 Holliday junction branch migration, FAM/BHQ fluorescence. DNA repair and recombination protein RAD54-like (Homo sapiens), Q92698. AID 602329, 2012. 360,000 compounds, 0.14% hits. inhibition, % at 10.4 µM;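 active means mean normalized replicate activity at least 40 and at least half of replicates scoring 40 or more; inconclusive means only one of the two criteria met; inactive means mean below 40 and under half of replicates reaching 40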;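 further: inhibitors cause a drop in the FAM fluorescence signal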
Target sequence (Q92698 whole entry, looked up): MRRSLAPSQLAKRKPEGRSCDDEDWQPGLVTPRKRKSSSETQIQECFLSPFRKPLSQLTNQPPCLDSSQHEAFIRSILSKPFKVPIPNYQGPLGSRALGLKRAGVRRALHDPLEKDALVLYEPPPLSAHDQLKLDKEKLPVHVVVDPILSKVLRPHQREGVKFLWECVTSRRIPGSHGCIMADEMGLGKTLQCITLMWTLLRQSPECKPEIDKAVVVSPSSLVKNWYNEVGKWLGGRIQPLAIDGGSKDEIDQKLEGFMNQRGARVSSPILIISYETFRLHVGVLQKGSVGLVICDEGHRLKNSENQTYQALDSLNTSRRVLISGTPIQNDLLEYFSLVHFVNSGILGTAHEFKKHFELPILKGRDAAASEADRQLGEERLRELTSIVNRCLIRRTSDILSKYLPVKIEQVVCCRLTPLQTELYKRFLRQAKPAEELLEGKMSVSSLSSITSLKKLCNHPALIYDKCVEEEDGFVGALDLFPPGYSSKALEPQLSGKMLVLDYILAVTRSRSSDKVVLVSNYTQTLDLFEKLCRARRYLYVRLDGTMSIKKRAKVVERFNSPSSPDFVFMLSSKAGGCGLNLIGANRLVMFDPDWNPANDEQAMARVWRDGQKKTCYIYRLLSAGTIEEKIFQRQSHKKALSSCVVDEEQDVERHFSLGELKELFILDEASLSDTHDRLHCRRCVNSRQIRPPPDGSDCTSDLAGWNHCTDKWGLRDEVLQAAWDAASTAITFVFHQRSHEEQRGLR
LGR2 antag: inhibitors of bursicon-induced LGR2 CRE-luciferase signal, primary screen, cell-based, HEK293, CRE-luciferase reporter, bursicon stimulation; Drosophila bursicon receptor LGR2 (rickets); bursicon-stimulated, 4 h; 380,000 compounds, 0.35% hits; inhibition, % at 9.99 µM;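 active means drop in luminescence signal, shown as inhibition above about 50% in the replicate tests, limit read from the data, passing the limit was not always enough; inconclusive means probably only some replicates passing the limit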;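 further: agonist challenge used bursicon conditioned medium at about half maximal strength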
CFTR F508del cor: F508del CFTR correction, initial screen, CFBE line, single point; CFBE cells, YFP halide quenching; stimulated with forskolin plus potentiator P3; % fluorescence drop versus neutral controls; activity (quench increase), % at 7.58 µM; 350,000 compounds, 0.36% hits; AID 720511, 2013;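 active means mean added fluorescence quench of at least 8% versus neutral control, with both replicates also reaching 8%; inconclusive means only one of the mean or replicate conditions met; inactive means mean below 8% and not both replicates reaching 8%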;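 further: cells transiently co-express mutant CFTR-F508del with the halide-sensitive YFP; corrector assay measuring rescue of mutant channel to the surface after 24 h compound exposure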
EWS-Fli block: EWS/Fli-driven NR0B1 reporter inhibitors, primary screen, A673 cells, NR0B1 luciferase, luminescence, MLPCN library; 350,000 compounds, 0.67% hits; inhibition, % at 12.6 µM; viability-normalised;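 active means mean inhibition of at least 50% after viability correction, with every replicate also passing that limit; inconclusive means mean reaches 50% but only one of two replicates passes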;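 further: firefly luciferase signal divided by Alamar Blue viability fluorescence both relative to DMSO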
RAD52 anneal inh: RAD52 DNA annealing inhibitors, primary screen, biochemical, FRET, single point, set 2. 360,000 compounds, 0.46% hits. recombinant RAD52 DNA annealing, FRET fluorescence. AID 651710, 2012. inhibition, % at 18.7 µM;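 active means every replicate showing at least 50% inhibition; inconclusive means mean inhibition at least 50% but not in every replicate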
INS-1E GSIS act: GLuc luminescence reporter in INS-1E cells, primary screen for activators of glucose-dependent secretion of insulin | 370,000 compounds, 0.61% hits | activation, % at 16.6 µM | AID 743287, 2014 | INS-1E GLuc reporter insulin secretion, 2-3 h;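 active means lowest replicate activation of at least 40%, so every replicate reaches that level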
RAD52 DNA ctr: DNA-binding compounds via dye displacement, dose response, artefact control for RAD52 inhibitor project, biochemical, fluorescence polarization, cherry-pick | shares compounds with RAD52 anneal inh | Salmon sperm DNA/acridine orange FP displacement | AC50, µM | 1,000 compounds, 8% hits;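 active means fitted half-maximal concentration for signal loss at or below twice the highest dose tested, in every separate run, actives reach about 64 µM in these data; inconclusive means runs disagree, or flat partial signal loss, or poor fit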
Of the large screens only hits and unclear results are named; the others gave an inactive call (follow-up assays come after a bar, where shown); ! = not confirmed by another sample. Sampled rows, rich in hits. Any-hit rate of the full collection: about 1.8%.

CNC(=O)C1=C(C)Nc2nc3ccccc3n2C1c1ccc(F)cc1 (stereo not drawn)	none
CN(C)CC(=O)Nc1ccc2c(c1)[C@H]1C[C@H](CC(=O)NCc3ccccc3F)O[C@@H](CO)[C@H]1O2	none (no result: RAD52 anneal inh)
Nc1nc(-c2ccccc2)c(-c2ccccc2)o1	none
Cc1ccccc1Cn1c2ccccc2c2cnn(CC(=O)NCCCN3CCN(C)CC3)c(=O)c21	RAD52 anneal inh 70.6 | RAD52 DNA ctr inactive
CCN(CC)CCSC(=O)C(c1ccccc1)c1ccccc1	none
O=C(/C=C/Nc1ccccc1O)c1ccco1	none (no result: RAD54 branch)
CC(=O)Nc1cccc(-c2cc(N3CCN(CCO)CC3)n3nccc3n2)c1	RAD52 anneal inh 56.7 | RAD52 DNA ctr inactive
NC1C=CC=C(C(=O)O)C1 (stereo not drawn)	none (no result: INS-1E GSIS act)
COc1ccc(O)c(C(c2c(C)[nH][nH]c2=O)c2c(C)[nH][nH]c2=O)c1	none (no result: RAD54 branch)
COc1cc(/C=C2\CCC(C3CCCC3)C2=O)cc(OC)c1OC (stereo not drawn)	none (no result: INS-1E GSIS act)
CN(C)CCNC(=O)c1cccc(-c2cc(NC=O)c3ncc(-c4cccc(C(F)(F)F)c4)n3c2)c1	RAD52 anneal inh 73.7, INS-1E GSIS act 123.8 | RAD52 DNA ctr inactive
Cc1nc(N2CCOCC2)nc(N2CCCCC2)c1[N+](=O)[O-]	none (no result: RAD54 branch, CFTR F508del cor, EWS-Fli block, RAD52 anneal inh)
Cn1c(-c2csc(-c3cccc(C(F)(F)F)c3)n2)n[nH]c1=S	RAD52 anneal inh 96.1 (no result: RAD54 branch) | RAD52 DNA ctr inactive
CCOC(=O)c1sc2nc(C)nc(NCc3ccc(Cl)cc3)c2c1C	none
Cc1csc(N2CCN(c3cc4c(cc3Cl)nc(-c3ccncc3)n4CCCN3CCCC3)CC2)n1	RAD52 anneal inh 97.7 (no result: INS-1E GSIS act) | RAD52 DNA ctr inactive
CCN1CCN(Cc2ccc(NC(=O)c3cc(NC(=O)c4cncc(-c5ccc(C#N)cc5)c4)cc(OC)c3)cc2C(F)(F)F)CC1	RAD52 anneal inh 86.8 | RAD52 DNA ctr inactive
CN1CCN(c2ccc(NC(=O)c3cc(S(N)(=O)=O)ccc3N3CCOCC3)cc2)CC1	RAD52 anneal inh 72.4 | RAD52 DNA ctr inactive
Cc1ccccc1Nc1nc2ccccc2s1	none (no result: CFTR F508del cor, EWS-Fli block, RAD52 anneal inh)
CCN(CC)CCN1C(=O)/C(=C\c2ccc(Cl)c([N+](=O)[O-])c2)SC1=Nc1ccc(OC)cc1	EWS-Fli block 59.7, RAD52 anneal inh 80.3 | RAD52 DNA ctr inactive
CN(C)CCNC(=O)c1cccc(-c2cnc3c(NC=O)cc(-c4cc(F)c(F)c(F)c4)cn23)c1	RAD52 anneal inh 66.6 | RAD52 DNA ctr inactive
Cc1cc(C)c2cc(C#N)c(SCC(=O)NCC3CCCO3)nc2c1 (stereo not drawn)	none (no result: LGR2 antag, CFTR F508del cor, EWS-Fli block, RAD52 anneal inh, INS-1E GSIS act)
COc1ccc(N=C2S/C(=C\c3ccc(Cl)c([N+](=O)[O-])c3)C(=O)N2CCN(C)C)cc1	LGR2 antag inconclusive, EWS-Fli block 64.2, RAD52 anneal inh 53.5 | RAD52 DNA ctr inactive
CCN(CC)CCC(=O)Nc1cccc2c1C(=O)c1ccccc1C2=O	RAD54 branch 94.5, CFTR F508del cor 23.9, RAD52 anneal inh 78.5 (no result: LGR2 antag, INS-1E GSIS act) | RAD52 DNA ctr 9.04µM
O=C(Cc1ccccc1)NC(=S)Nc1ccc2oc(-c3ccccc3F)nc2c1	none (no result: CFTR F508del cor, EWS-Fli block, RAD52 anneal inh)
CCN1CCN(Cc2ccc(NC(=O)c3cc(NC(=O)c4cnnc5ccccc45)cc(OC)c3)cc2C(F)(F)F)CC1	RAD52 anneal inh 70.2! | RAD52 DNA ctr inactive
Cc1ccc(S(=O)(=O)NCCC(=O)NNC(=O)c2ccccc2Cl)cc1C	none
CCOC(=O)N1CCN(C(=O)C(=O)Nc2ccc3nc4n(c(=O)c3c2)CCCCC4)CC1	none
